The record followed here is PubChem BioAssay (NCI).

About 83,000 compounds went through this panel and 20% of them were active in at least one assay; those are over-represented in the sample as a whole.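 How to read the values: 0–100, growth inhibition (40 = 60% inhibited); 0, no net growth; -100 to 0, cell death (-40 = 40% of starting cells died; -100 = all dead).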 Values without a mark were called inactive. The source made the active and inactive calls. The calls were made as follows: active = growth percent below 10; inactive = the rest.

The first assay relates to SN12C renal. Briefly: NCI-60 one-dose screen, 48 h (100 = growth as untreated, 0 = no growth, -100 = all killed). The conditions noted are these: 10 µM unless noted.
As for `Cc1ccc(/C=N/Nc2nc(Nc3ccccc3)nc(Nc3ccc(S(N)(=O)=O)cc3)n2)cc1`, the growth was 82.5%. Take `Cc1ccc(S(=O)(=O)NCCCNc2nc(Nc3ccc(N4CCN(C)CC4)cc3)nc3ccsc23)cc1`: the growth is 58.3%. On the same count and under the same terms, under `CC(C)=CCC[C@](C)(O)[C@H]1CC[C@]2(C)[C@@H]1CC[C@@H]1[C@@]3(C)CC[C@H](N)C(C)(C)[C@@H]3CC[C@]12C` stands 96.1%. As to `NNc1nnc2nc(Nc3ccccc3)nc(Nc3ccc(S(N)(=O)=O)cc3)n12`, the growth was 98.8%.

For the next assay, the system named is UO-31 renal. Described as above. The conditions noted are these: 10 µM unless noted.
On to `COCCOc1ccc2ncc(C#Cc3cncc(C(=O)Nc4ccc(CN5CCN(C)CC5)c(C(F)(F)F)c4)c3)n2n1`, for which the growth was 2.58% (active).

With `CCOC(=O)c1c(N)c(C#N)cn1Cc1ccc(Cl)cc1Cl`, the growth is 59.9%. As to `Cc1ccc(Nc2nc(SC(C)C)nc(-c3ccccc3)c2C#N)cc1`, the growth is 88.4%. For the compound `O=C(CSc1nc2ccccc2c(=O)n1-c1ccc(Cl)c(Cl)c1)Nc1ccc(S(=O)(=O)Nc2ccc(Cl)nn2)cc1`, the growth is 79.8%. On the same count and under the same terms, under `N#Cc1cnc2ccc(-c3cnc4n[nH]nc4c3)cc2c1N1CCc2cc(F)c(Cl)cc21` stands 2.18% (active); under `CNC(=O)Nc1ccc(Nc2cc(-c3ccc(-n4cccn4)cc3)[nH]n2)c(C)c1`, 85.4%; under `CN1CCN(Cc2ccc(NC(=O)c3cncc(C#Cc4cnc5ccc(N)nn45)c3)cc2C(F)(F)F)CC1`, 96.3%.

For `Cc1cc(=O)oc2cc(OCCCOc3ccc(/C=C/C(=O)Nc4ccc(Br)cc4)cc3)ccc12`, the growth was 82.3%. In the case of `C/C(CC1(O)C(=O)Nc2ccccc21)=N\O` (centres undefined), the growth is 84.9%. As for `Cc1ccc2c(n1)C(=O)C(Cl)=C(Nc1ccccc1C(=O)OC(C)(C)C)C2=O`, the growth was -62.7% (active). For the compound `COc1ccc(/C=N\NC(=O)c2cnn(CC(O)c3ccccc3)c2N)cc1OCc1ccc(Cl)cc1` (centres undefined), the growth was 87.4%. On the same count and under the same terms, under `NC(N)=NS(=O)(=O)c1ccc(N=Nc2c(N)nn(-c3ccc([N+](=O)[O-])cc3[N+](=O)[O-])c2N)cc1` stands 82.5%.

In the case of `COc1ccccc1Cn1cc(C#N)c(N)c1C(=O)c1ccc(Br)cc1`, the growth is 78.1%. Regarding `CC(=C(c1ccc(OCCN2CCCC2)cc1)c1ccc(OCCN2CCCC2)cc1)c1ccc(Cl)cc1`, the growth was -74% (active). Same read-out and setting: under `CCN(CC)CCOc1ccc(C(=C(C)Cc2ccc(OC)cc2)c2ccc(OCCN(CC)CC)cc2)cc1` stands 68.3%; under `Fc1ccc(-c2cn3c(-c4c[nH]c5ccc(Br)cc45)csc3n2)cc1`, 47.8%; under `CC1=C(C)C(=O)C(Nc2cccc(C(=O)OC(C)(C)C)c2)=CC1=O`, 66.4%.

Turning to `CSc1ccc(/C(=N/N=C(N)N)c2ccc(Cl)cc2)cc1`, the growth was 10.1%. With `O=C(/C=C/Nc1ccc(S(=O)(=O)Nc2ncccn2)cc1)c1ccc(N=Cc2c(O)[nH]c3ccccc23)cc1`, the growth was 92.4%.

Consider `N#Cc1c(-c2cccs2)cc(-c2cnccn2)nc1SCC(=O)N/N=C/c1cccs1`, for which the growth was 89.1%.

Turning to `O=S(=O)(NCCCNc1nccc(-c2[nH]c(-c3ccccc3)nc2-c2ccc(F)c(O)c2)n1)c1ccccc1`, the growth was 144%. Turning to `CC1(C)CC[C@]2(C(=O)NCCCCCCN(CCCN)CCCN)CC[C@]3(C)C(=CC[C@@H]4[C@@]5(C)CC[C@H](O)C(C)(C)[C@@H]5CC[C@]43C)[C@@H]2C1`, the growth was 85.7%. Same read-out and setting: the value for `CCOC(=O)c1c(NCC(=O)Nc2cccc([N+](=O)[O-])c2)sc(C(C)=O)c1C` was -12.7% (active). For `O=c1oc2ccc(-c3ccc(F)cc3F)cc2c(=O)n1-c1ccc(Br)cc1F`, the growth was 84.5%.

Take `Cc1ccc2c(n1)C(=O)C(Cl)=C(Nc1cccc(C(=O)OC(C)(C)C)c1)C2=O`: the growth is 78.4%.

As for `C/C(=C(\c1ccc(O)cc1)c1ccc(OCCN2CCCCCC2)cc1)c1ccc(Cl)cc1`, the growth was -93.3% (active). For the compound `CC1=C(C)C(=O)C(Nc2cccc(C(F)(F)F)c2)=C(Br)C1=O`, the growth was 79.1%. Still for that read-out and setting: under `CC(C)C(/C=C/c1[nH]ncc1-c1cc(Cl)ccc1O)N1CCOCC1` (centres undefined) stands 70%; under `Fc1cccc(Cl)c1/C=N/Nc1nc(N/N=C/c2c(F)cccc2Cl)nc(N2CCCCC2)n1`, 9.02% (active).

As to `COc1ccc(C2C(C#N)=C(/N=C/c3ccc(Cl)cc3)Oc3c2sc2c(C)cccc32)cc1` (centres undefined), the growth is 37.1%.

As to `O=C(CCCCCCNC(=O)C(O)(O)C(F)(F)F)Nc1ccc(Cl)cc1`, the growth was 8.11% (active). With `O=C1C(SCc2ccccc2)=C(Cl)CN1c1ccc(Cl)cc1`, the growth was -88.1% (active). On the same count and under the same terms, under `Cc1ccc(-c2nc(SCC(=O)c3ccccc3)nc(Nc3ccc(S(N)(=O)=O)cc3)c2C#N)cc1` stands 74.9%; under `O=C1C(N2CCN(c3ccccc3)CC2)=C(Cl)C(=O)c2ncccc21`, 14.9%; under `C#Cc1nc(C(=O)NCCCCCCC(=O)NO)cs1`, -91.3% (active).

Consider `C[C@H](Nc1ncnc2ccc(-c3cnc(Cl)c(NS(C)(=O)=O)c3)cc12)c1ccccc1`, for which the growth is -63.5% (active). Take `Cc1ccc(/C=N/Nc2nc(Nc3ccccc3)nc(Nc3ccc(S(N)(=O)=O)cc3)n2)cc1`: the growth was 68.1%. In the case of `Cc1ccc(S(=O)(=O)NCCCNc2nc(Nc3ccc(N4CCN(C)CC4)cc3)nc3ccsc23)cc1`, the growth was 50.7%.

For the compound `CC(C)=CCC[C@](C)(O)[C@H]1CC[C@]2(C)[C@@H]1CC[C@@H]1[C@@]3(C)CC[C@H](N)C(C)(C)[C@@H]3CC[C@]12C`, the growth was 77.1%.

Consider `NNc1nnc2nc(Nc3ccccc3)nc(Nc3ccc(S(N)(=O)=O)cc3)n12`, for which the growth was 82.2%.
